“And” between values parts separate entries of the source, which are not always exact repeats. Identical values can stand only once. This is part of a sample that, as a whole, favours compounds with a hit. Of some 83,000 tested, about 20% had one in any assay.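 A percent growth of 40 corresponds to 60% growth inhibition; 0 means no net growth; -100 means all cells died. Active threshold: below 10.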 A number with no mark means an inactive call. The source made the active and inactive calls.
System: MDA-MB-468 breast
Experiment: NCI-60 one-dose screen, 48 h (100 = growth as untreated, 0 = no growth, -100 = all killed)
Settings: 10 µM unless noted

Structure (SMILES) | growth
Cc1ccc(-c2noc(C)n2)cc1 | 101%
Cc1cc(Nc2cc(N3CCN(C)CC3)nc(/C=C/c3ccccc3)n2)n[nH]1 | -17.8% (active)
Nc1c2c(c(O)c3c1=C(CO)C=N3)=NCCS2 | -72% (active)
O=c1c2cc(F)ccc2sc2c(NCCCNCCO)nc3ccccc3c12 | -72.8% (active)
O=C(CNc1ccc2c(c1)C(=O)c1ccccc1C2=O)Nc1ccc2c(c1)C(=O)c1ccccc1C2=O | -87.4% (active)
OCC(CO)(CCl)CCl | 107%
O=C(Nc1cccc(C(F)(F)F)c1)c1cc(-c2ccc(F)cc2F)ccc1O | -5% (active)
O=C1/C(=C/c2ccc(-c3ccccc3C(F)(F)F)o2)SC(=S)N1CCc1ccc(O)cc1 | 28.8%
COc1cc(C(=O)n2nc(-c3cc(OC)c(OC)c(OC)c3)nc2N)cc(OC)c1OC | 101%
Cn1ccnc1C(=O)/C=C/c1ccc(CC(=O)Nc2cc(C(F)(F)F)cc(C(F)(F)F)c2)cc1 | 78%
COc1ccc(-c2nnc(SCC(=O)NC3=NN=C(c4ccccc4)CS3)o2)cc1 | 105%
CNC(=O)c1c(I)c(NC(C)=O)c(I)c(C(=O)O)c1I | 102%
Cc1ccc(S(=O)(=O)n2cc(C(=O)C(=O)N3CCOCC3)c3ccccc32)cc1 | 90.4%
CS(=O)(=O)N(c1cc(-c2ccc3ncnc(Nc4cccc(Cl)c4)c3c2)cnc1Cl)S(C)(=O)=O | -42.1% (active)
CC1(C)CC[C@]2(c3nnc(-c4ccncc4)o3)CC[C@]3(C)C(=CC[C@@H]4[C@@]5(C)CCC(=O)C(C)(C)[C@@H]5CC[C@]43C)[C@@H]2C1 | 80%
COc1cc(C2Cc3ncccc3-c3[nH]c(=O)c4cccnc4c32)cc(OC)c1OC (stereo not given) | 22.8%
COc1ccc(OC)c(/C=C/c2nc(SC)n(-c3ccc(Cl)cc3)n2)c1 | 25.2%
O=C(N[C@@H]1CCCc2ccccc21)[C@H](CCC(=O)N1CCN(C2CCCCC2)CC1)N1C(=O)[C@@H](N2C(=O)OC[C@@H]2c2ccccc2)[C@H]1/C=C/c1ccccc1 | -34.6% (active)
Cc1c(C)c2c(c(C)c1NC(=O)CCCCCCC(=O)O)CCC(C)(CCCC(C)CCCC(C)CCCC(C)C)O2 (stereo not given) | 90.1%
CC(=O)Nc1nc(C)c(C(=O)N/N=C/c2cccn2C)s1 | 111%

Structure (SMILES) | growth
Cc1nn(-c2ccccc2)c(-n2ccnc2)c1/C=N/Nc1nc(-c2ccc(F)cc2)cs1 | 27.3%
Cc1cc(Br)ccc1-n1cc(C#N)c(N)c1C(=O)c1ccc(Br)cc1 | 93.4%
COC1=CC(c2ccc[nH]2)=N/C1=C\c1[nH]c(C)c(CC(=O)OCc2ccccc2)c1CCC(=O)OCc1ccccc1 | -31.2% (active)
CCN(CC)CCC(CNc1ccnc2cc(Cl)ccc12)c1ccc(Cl)cc1 (stereo not given) | -86.6% (active)
S=C(Nc1ccc(Cl)cc1)Nc1ccc(Cl)cc1 (tested in a mixture with another compound) | -16.6% (active)
CCN(CC)C(=S)SSC(=S)N(CC)CC | 77.7% and 111%
C=CCc1cc(OC)c(O)c(OC)c1 | 112%
COc1ccc(C2C(C#N)=C(N)Oc3c2sc2ccc(C)cc32)cc1 (stereo not given) | -13.2% (active)
COc1c(Cl)ccc2c(-c3nc4cc(Cl)c(F)cc4s3)cc(=O)oc12 | 80%
CC(C)CCC[C@@H](C)[C@H]1CCC2C3=CCC4C(=O)C=CC(=O)C4C3CC[C@@]21C (stereo not given in full) | 2.69% (active)
CCOC(=O)C1(N)CCCCC1 | 105%
C=C1CC[C@@H]2[C@](C)(COC(C)=O)[C@H](OC(C)=O)CC[C@@]2(C)[C@@H]1CC(Sc1ccccc1)C1=CCOC1=O (stereo not given in full) | -61.1% (active)
COc1cccc(-c2nn(-c3ccccc3)cc2-c2ccnc(NCCNS(=O)(=O)c3cccc(F)c3)c2)c1 | 15.8%
CCOC(=O)c1cc(C(=O)c2ccc(OC)c(OC)c2)n2c1ccc1ccccc12 | 97%
CCc1nc(N)nc(N)c1C#CC(C)c1ccc(-c2ccncc2)cc1Cl (stereo not given) | 5.88% (active)
c1ccc2c(c1)oc1c3c(ccc12)NCCC3 | -51.5% (active)
O=C1c2cccnc2-c2nccc3c2c1nc1cc(Br)ccc13 | -54.6% (active)
S=C(S)OCN1CCOCC1 | 99.1%
COc1cc(C(=O)c2ccccc2C(=O)O)c(OC)c2c1CCCC2 | 94.7%
Nc1ccn(C2OC(F)(CO)C(O)C2F)c(=O)n1 (stereo not given) | 76.2%
